Results published in PubChem BioAssay.
Calls of active or inactive are those of the source.

The compounds below were run against NADPH oxidase 4 (Homo sapiens) (UniProt Q9NPH5) (assay: NOX4-dependent H2O2 signal modulators, primary screen, NOX inhibitor project, cell-based, HEK293-NOX4, tetracycline-induced, Amplex Red fluorescence (AID 1160)). Conditions: 45 min, higher = more signal, called active from +8 up or from −8 down.
NADPH oxidase 4 (Homo sapiens), sequence (Q9NPH5 whole entry, looked up): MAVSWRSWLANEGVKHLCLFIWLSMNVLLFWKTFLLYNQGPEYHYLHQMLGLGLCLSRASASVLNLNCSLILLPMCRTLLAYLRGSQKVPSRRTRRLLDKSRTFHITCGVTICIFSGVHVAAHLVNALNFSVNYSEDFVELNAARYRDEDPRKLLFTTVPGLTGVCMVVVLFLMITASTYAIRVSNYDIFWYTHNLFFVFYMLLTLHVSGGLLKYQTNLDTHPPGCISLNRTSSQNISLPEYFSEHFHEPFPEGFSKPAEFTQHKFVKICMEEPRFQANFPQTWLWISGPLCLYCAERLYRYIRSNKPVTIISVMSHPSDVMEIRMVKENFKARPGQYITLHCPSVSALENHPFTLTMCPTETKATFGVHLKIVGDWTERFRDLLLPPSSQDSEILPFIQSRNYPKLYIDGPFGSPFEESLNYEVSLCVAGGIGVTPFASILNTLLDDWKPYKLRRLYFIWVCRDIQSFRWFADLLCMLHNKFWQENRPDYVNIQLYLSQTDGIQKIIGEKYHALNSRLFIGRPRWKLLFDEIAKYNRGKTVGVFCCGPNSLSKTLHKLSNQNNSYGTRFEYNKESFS

z-score, inactive:
C[N+](C)(C)CCCCNC(=O)[C@H]1C[C@H]2C(=O)N[C@@H](Cc3ccccc3)C(=O)N2[C@H]1c1ccc(O)cc1 -1.27
[N-]=[N+]=NCc1ccccc1C[C@]1(C(=O)N2CCOCC2)N=C(c2ccc(OCCCO)cc2)O[C@H]1c1ccccc1N=[N+]=[N-] -2.96
CC(=O)NCCCC[C@@H]1NC(=O)[C@@H]2C[C@H](C(=O)NCCCCN(C)C)[C@H](c3cccc(OCCO)c3)N2C1=O -0.115
COc1ccc(C(O)C2C=CC3C(=O)N(c4ccccc4)C(=O)C3N2Nc2ccc(C(C)C)cc2)cc1OCc1ccccc1 (stereo unspecified) -2.55
[N-]=[N+]=Nc1ccccc1[C@H]1OC(c2ccc(OCCCO)cc2)=N[C@@]1(Cc1ccccc1)C(=O)O 1.5
O=C(NCc1ccccc1)[C@@]1(Cc2ccccc2)N=C(c2ccc(OCCCO)cc2)O[C@H]1c1ccccc1 0.98
CCOC1=C2C(CN(S(=O)(=O)c3ccc(C)cc3)C2c2ccc(C)cc2)C2C(=O)N(c3ccccc3)C(=O)C2C1 (stereo unspecified) 0.103
CCOC(=O)C[C@H]1[C@H](OC(=O)c2ccc(C(=O)c3ccccc3)cc2)[C@@H](NC(=O)c2ccc(-c3ccccc3)cc2)c2cc(OCCCO)ccc2N1C(=O)c1ccccc1 0.379
COCCOC(=O)N1C(=O)[C@@]2(c3cc(C#Cc4ccc(OC)cc4)ccc31)[C@H](c1ccc(O)cc1)N1[C@H](c3ccccc3)[C@H](c3ccccc3)OC(=O)[C@H]1[C@@H]2C(=O)NC[C@H](O)c1ccccc1 -1.05
COc1ccc(C(=O)O[C@H]2CC[C@]3(C)C4=C(CCC3C2(C)C)[C@]2(C)CC[C@H]([C@H](C)CCCC(C)C)[C@@]2(C)CC4)cc1 (stereo partly specified) 0.257
COc1ccc(C(=O)Nc2ccc(CN3C(=O)[C@@]4(O[C@@H](CCn5cc([C@H](O)c6ccccc6)nn5)[C@H]([Si](C)(C)c5ccc(OC)cc5)[C@H]4C)c4ccccc43)cc2)cc1 0.709
O=C1c2ccccc2[C@@]2(Cc3ccccc3N(CCN3CCOCC3)C2=O)[C@H](c2ccc(CO)cc2)N1Cc1ccccc1 -0.582
CC[C@@H]1C=C(C(=O)O)[C@H](c2ccco2)N1S(=O)(=O)c1ccc(C)cc1 -0.589
O=C1OCCC/C=C\[C@H]2OC34C=CCN(CCN5CCOCC5)C(=O)[C@H]3N(CCCO)C(=O)[C@@H]4C12 (stereo partly specified) 0.481
COC(=O)[C@@]1(Cc2ccccc2)[C@H]2c3cc(C(=O)N4CCCC4)n(Cc4nc5ccccc5[nH]4)c3C[C@H]2CN1C(=O)c1ccccc1 -0.142
CC(C)c1ccc(NN2C(C(O)C(c3ccccc3)c3ccccc3)C=CC3C(=O)N(c4ccccc4)C(=O)C32)cc1 (stereo unspecified) -4.56
C#CCN(Cc1ccccc1Br)C(/C=C/c1ccccc1)CO (stereo unspecified) -0.157
O=C1C2C=CC(C(O)c3c(F)cccc3Cl)N(Nc3ccccc3)C2C(=O)N1c1ccccc1 (stereo unspecified) -3.01
NC(=O)[C@@H]1[C@H]2C(=O)O[C@H](c3ccccc3)[C@H](c3ccccc3)N2[C@H](c2ccc(O)cc2)[C@@]12C(=O)Nc1ccc(C#CC3(O)CCCCCC3)cc12 -0.258
CCOC(=O)C[C@H]1[C@H](OC(=O)Cc2ccc3c(c2)OCO3)[C@@H](NC(=O)c2ccc3ccccc3c2)c2cc(OCCCO)ccc2N1C(=O)c1ccccc1 0.321
CN(C)C(=O)[C@]1(Cc2ccccc2N=[N+]=[N-])N=C(c2ccc(OCCCO)cc2)O[C@@H]1c1ccccc1 -0.433
COC(=O)c1c(CC[C@@H](CO)NC(=O)N[C@@H](C)Cn2cc(C3(O)CCCCC3)nn2)oc(C(C)=O)c1C(=O)OC -2.61
O=C1C2C=CC(C(O)c3ccc(F)cc3)N(Nc3ccccc3F)C2C(=O)N1c1ccccc1 (stereo unspecified) -4.97
O=C(c1ccccc1)N1Cc2ccccc2[C@@H]2OC(c3ccc(OCCCO)cc3)=N[C@]2(Cc2ccccc2)C1=O 0.418
C=C(COC)/C(=C/C[C@H](OC(=O)c1ccncc1)c1ccc(OCCO)cc1)c1cnc2ccccc2c1 -0.192
COCCOC(=O)N1C(=O)[C@@]2(c3cc(C#CCNC(N)=O)ccc31)[C@H](C(=O)NC[C@H](O)c1ccccc1)[C@H]1C(=O)O[C@H](c3ccccc3)[C@H](c3ccccc3)N1[C@@H]2c1ccccc1OCCO 1.63
COc1ccc([C@H]2C[C@H]3C(Br)=C[C@@H]2C(=O)[C@]32CO2)cc1 0.106
C=CCOC(=O)[C@@H]1[C@H]2C(=O)O[C@H](c3ccccc3)[C@H](c3ccccc3)N2[C@H](c2ccc(OCCOC(=O)[C@@H]3C[C@@H]4C(=O)N[C@@H](Cc5ccccc5)C(=O)N4[C@@H]3c3ccc(O)cc3)cc2)[C@@]12C(=O)Nc1ccc(I)cc12 0.304
O=C1OCC=C[C@H]2OC34C=CCN(c5ccc6ccccc6c5)C(=O)[C@H]3N(CCCCCCO)C(=O)[C@@H]4[C@@H]12 (stereo partly specified) 0.0322
[N-]=[N+]=Nc1ccccc1C[C@]1(C(N)=O)N=C(c2ccc(OCCCO)cc2)O[C@H]1c1ccccc1 0.247
O=C1OCCC/C=C\[C@H]2OC34C=CCN(Cn5nnc6ccccc65)C(=O)[C@H]3N(CCO)C(=O)[C@@H]4C12 (stereo partly specified) 0.409
COc1cc2c(cc1OC)CN(C(=O)[C@H]1[C@@H]3C(=O)O[C@@H](c4ccccc4)[C@@H](c4ccccc4)N3[C@@H](c3ccc(O)cc3)[C@]13C(=O)Nc1ccc(C#CC4=CCCCC4)cc13)CC2 0.513
Cc1ccc(S[C@]2(C(=O)NCC(C)C)CC(=O)N(Cc3cc(C(F)(F)F)cc(C(F)(F)F)c3)[C@@H]2c2ccc(CO)cc2I)cc1 -1.39
CCCC[C@@H]1C[C@H]1[C@@H](NC(=O)c1ccco1)c1ccc(C(=O)OC)cc1 -1.96
O=C1O[C@H](c2ccccc2)[C@H](c2ccccc2)N2[C@H]1[C@@H](C(=O)O)[C@]1(C(=O)Nc3ccc(C#CC4=CCCCC4)cc31)[C@H]2c1ccccc1OCCO -1.94
CC(=O)N1Cc2ccccc2C[C@@]2(COC(c3ccc(OCCCO)cc3)=N2)C1=O 1.74
